From PubChem BioAssay AID1159580 (chemical genetic matrix, 2015)
Where “and” joins values, the source holds several entries; their conditions need not be identical. Equal values may be shown once. Out of some 5,500 compounds screened, about 2,000 (36%) were called active. Another 18% or so got no clear call; they are omitted. Cut-off read from the data, not from the text of the source: active = normalized growth mostly below about 0.91 (no sharp cut-off); inconclusive = no clear call, values can overlap the other calls; inactive = mostly above about 0.92. The list shows a part of the results.

Assay: chemical genetic growth profiling, strain panel (AID 1159580);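 note: tested at 20 µM; growth read once vehicle control cultures reached saturation at 30 °C; 1 = growth at the plate median or of vehicle wells; lower values mean less growth of the strain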
Conditions: S. cerevisiae deletion strains, growth OD

Measured: normalized growth

COC(=O)C[C@H]1C(C)(C)[C@@H](O)[C@@H]2CC3=C4C=C(OC)O[C@@H](c5ccoc5)[C@]4(C)CCC3[C@@]1(C)C2=O (some centres not stated)
inactive: locus YAL021C, strain ccr4, stronger effect = lower value 0.996 | locus YAL026C, strain drs2, stronger effect = lower value 0.99 | locus YAL030W, strain snc1, stronger effect = lower value 1 | locus YBL061C, strain skt5, stronger effect = lower value 1.01 | locus YBR009C, strain hhf1, stronger effect = lower value 1.01 | locus YBR021W, strain FUR4, stronger effect = lower value 1.01 | locus YBR023C, strain chs3, stronger effect = lower value 0.997 | locus YBR171W, strain sec66, stronger effect = lower value 0.999 | locus YBR229C, strain ROT2, stronger effect = lower value 1 | locus YBR231C, strain swc5, stronger effect = lower value 1 | locus YBR279W, strain paf1, stronger effect = lower value 0.999 | locus YCL011C, strain gbp2, stronger effect = lower value 1.01 | locus YCL016C, strain dcc1, stronger effect = lower value 0.999 | locus YCL029C, strain bik1, stronger effect = lower value 0.978 | locus YCL061C, strain MRC1, stronger effect = lower value 1.01 | locus YCL069W, strain vba3, stronger effect = lower value 0.983 | locus YCR088W, strain abp1, stronger effect = lower value 0.99 | locus YDL005C, strain med2, stronger effect = lower value 0.989 | locus YDL035C, strain GPR1, stronger effect = lower value 1.01 | locus YDL040C, strain nat1, stronger effect = lower value 0.998 | locus YDL074C, strain BRE1, stronger effect = lower value 1.02 | locus YDL101C, strain DUN1, stronger effect = lower value 1 | locus YDL134C, strain PPH21, stronger effect = lower value 1.01 | locus YDL185W, strain tfp1, stronger effect = lower value 0.982 | locus YDL192W, strain arf1, stronger effect = lower value 0.991 | locus YDR001C, strain nth1, stronger effect = lower value 0.992 | locus YDR069C, strain doa4, stronger effect = lower value 0.998 | locus YDR101C, strain arx1, stronger effect = lower value 1 | locus YDR137W, strain rgp1, stronger effect = lower value 1.01 | locus YDR159W, strain sac3, stronger effect = lower value 0.998 | locus YDR162C, strain NBP2, stronger effect = lower value 0.987 | locus YDR195W, strain ref2 0.962 | locus YDR297W, strain sur2, stronger effect = lower value 0.994 | locus YDR318W, strain mcm21, stronger effect = lower value 0.995 | locus YDR334W, strain swr1, stronger effect = lower value 0.978 | locus YDR335W, strain msn5, stronger effect = lower value 0.994 | locus YDR388W, stronger effect = lower value 0.985 | locus YDR392W, strain spt3, stronger effect = lower value 0.992 | locus YDR502C, strain sam2, stronger effect = lower value 0.982 | locus YEL003W, strain gim4, stronger effect = lower value 0.994 | locus YEL037C, strain rad23, stronger effect = lower value 0.988 | locus YEL061C, strain CIN8 (second series), stronger effect = lower value 0.982 | locus YEL061C, strain CIN8, stronger effect = lower value 1 | locus YER015W, strain faa2, stronger effect = lower value 1 | locus YER016W, strain bim1, stronger effect = lower value 1.01 | locus YER110C, stronger effect = lower value 0.979 | locus YER111C, strain swi4, stronger effect = lower value 1 | locus YER155C, strain BEM2 (second series), stronger effect = lower value 1.02 | locus YER155C, strain BEM2, stronger effect = lower value 1 | locus YER167W, strain BCK2, stronger effect = lower value 1.02 | locus YFR010W, strain ubp6, stronger effect = lower value 0.982 | locus YGL078C, strain dbp3, stronger effect = lower value 0.984 | locus YGL086W, strain mad1, stronger effect = lower value 0.991 | locus YGL167C, strain pmr1, stronger effect = lower value 1.01 | locus YGL173C, strain kem1, stronger effect = lower value 1 | locus YGL227W, strain vid30, stronger effect = lower value 0.983 | locus YGL240W, strain doc1, stronger effect = lower value 1.02 | locus YGL248W, strain PDE1, stronger effect = lower value 0.999 | locus YGL253W, strain hxk2, stronger effect = lower value 0.993 | locus YGR078C, strain PAC10, stronger effect = lower value 1 | locus YGR135W, strain pre9, stronger effect = lower value 0.976 | locus YGR252W, strain gcn5, stronger effect = lower value 0.994 | locus YHR013C, strain ard1, stronger effect = lower value 1.01 | locus YHR027C, strain rpn1, stronger effect = lower value 0.994 | locus YHR030C, strain SLT2, stronger effect = lower value 0.96 | locus YHR079C, strain IRE1 (second series), stronger effect = lower value 0.992 | locus YHR079C, strain IRE1, stronger effect = lower value 0.968 | locus YHR094C, strain hxt1, stronger effect = lower value 0.987 | locus YHR129C, strain ARP1, stronger effect = lower value 1 | locus YHR142W, strain chs7, stronger effect = lower value 0.977 | locus YHR200W, strain rpn10, stronger effect = lower value 0.988 | locus YIL066C, strain RNR3, stronger effect = lower value 1.02 | locus YIL073C, strain SPO22, stronger effect = lower value 0.981 | locus YIL125W, strain kgd1, stronger effect = lower value 0.991 | locus YIR030C, strain dcg1, stronger effect = lower value 0.992 | locus YJL092W, strain hpr5, stronger effect = lower value 0.993 | locus YJL095W, strain BCK1 (second series), stronger effect = lower value 1 | locus YJL095W, strain BCK1, stronger effect = lower value 0.996 and 0.97 | locus YJL115W, strain asf1, stronger effect = lower value 0.985 | locus YJL129C, strain trk1, stronger effect = lower value 0.97 | locus YJL134W, strain LCB3, stronger effect = lower value 1.01 | locus YJL154C, strain vps35, stronger effect = lower value 0.978 | locus YJL164C, strain tpk1, stronger effect = lower value 0.997 | locus YJL166W, strain qcr8, stronger effect = lower value 0.995 | locus YJL168C, strain set2, stronger effect = lower value 0.983 | locus YJL187C, strain SWE1 (second series), stronger effect = lower value 1.01 | locus YJR043C, strain POL32, stronger effect = lower value 1.04 | locus YJR066W, strain TOR1, stronger effect = lower value 0.92 | locus YKL009W, strain mrt4, stronger effect = lower value 0.986 | locus YKL068W, stronger effect = lower value 0.996 | locus YKL085W, strain MDH1 (second series), stronger effect = lower value 0.975 | locus YKL085W, strain MDH1, stronger effect = lower value 0.975 | locus YKL160W, strain elf1, stronger effect = lower value 1.01 | locus YKL190W, strain CNB1, stronger effect = lower value 1 | locus YKR001C, strain vps1, stronger effect = lower value 0.992 | locus YKR026C, strain gcn3, stronger effect = lower value 0.972 | locus YKR091W, strain srl3, stronger effect = lower value 1 | locus YLL001W, strain dnm1, stronger effect = lower value 1 | locus YLL026W, stronger effect = lower value 1.01 | locus YLL041C, strain sdh2, stronger effect = lower value 1.02 | locus YLR027C, strain aat2, stronger effect = lower value 1 | locus YLR039C, strain RIC1, stronger effect = lower value 0.935 | locus YLR058C, strain SHM2, stronger effect = lower value 1.01 | locus YLR102C, strain apc9, stronger effect = lower value 0.987 | locus YLR113W, strain HOG1, stronger effect = lower value 0.998 | locus YLR221C, strain rsa3, stronger effect = lower value 0.998 | locus YLR258W, strain gsy2, stronger effect = lower value 0.993 | locus YLR262C, strain YPT6 (second series), stronger effect = lower value 0.959 | locus YLR262C, strain YPT6, stronger effect = lower value 0.857 | locus YLR268W, strain sec22, stronger effect = lower value 0.997 | locus YLR320W, strain mms22, stronger effect = lower value 1 | locus YLR342W, strain FKS1 (second series), stronger effect = lower value 1.02 | locus YLR342W, strain FKS1, stronger effect = lower value 0.999 | locus YLR357W, strain rsc2, stronger effect = lower value 1.01 | locus YLR370C, strain arc18, stronger effect = lower value 0.993 | locus YLR371W, strain rom2, stronger effect = lower value 0.983 | locus YLR384C, strain iki3, stronger effect = lower value 1 | locus YLR418C, strain cdc73, stronger effect = lower value 0.962 | locus YML016C, strain PPZ1, stronger effect = lower value 1.01 | locus YML032C, strain rad52, stronger effect = lower value 1 | locus YML120C, strain ndi1, stronger effect = lower value 0.998 | locus YML124C, strain tub3, stronger effect = lower value 0.992 | locus YMR058W, strain fet3, stronger effect = lower value 1 | locus YMR078C, strain ctf18, stronger effect = lower value 0.987 | locus YMR125W, strain sto1, stronger effect = lower value 0.993 | locus YMR129W, stronger effect = lower value 0.997 | locus YMR205C, strain PFK2, stronger effect = lower value 1.02 | locus YMR223W, strain ubp8, stronger effect = lower value 0.976 | locus YMR231W, strain pep5, stronger effect = lower value 0.997 | locus YMR307W, strain GAS1, stronger effect = lower value 1 | locus YNL067W, strain RPL9B, stronger effect = lower value 0.997 | locus YNL071W, strain lat1, stronger effect = lower value 0.978 | locus YNL183C, strain NPR1, stronger effect = lower value 0.938 | locus YNL209W, strain ssb2, stronger effect = lower value 0.985 | locus YNL233W, strain BNI4, stronger effect = lower value 1.01 | locus YNL248C, strain rpa49, stronger effect = lower value 0.97 | locus YNL250W, strain rad50, stronger effect = lower value 0.981 | locus YNL271C, strain bni1, stronger effect = lower value 0.985 | locus YNL298W, strain CLA4, stronger effect = lower value 0.984 | locus YNL307C, strain MCK1, stronger effect = lower value 0.98 | locus YNL322C, strain KRE1 (second series), stronger effect = lower value 1.01 | locus YNR049C, strain mso1, stronger effect = lower value 1 | locus YNR052C, strain pop2, stronger effect = lower value 0.979 | locus YOL006C, strain TOP1, stronger effect = lower value 1.03 | locus YOL012C, strain htz1 1.17 | locus YOL147C, strain pex11, stronger effect = lower value 0.986 | locus YOR001W, strain rrp6, stronger effect = lower value 0.989 | locus YOR061W, strain CKA2, stronger effect = lower value 1 | locus YOR069W, strain VPS5, stronger effect = lower value 1 | locus YOR070C, strain gyp1, stronger effect = lower value 0.987 | locus YOR080W, strain dia2, stronger effect = lower value 0.992 | locus YOR083W, strain WHI5, stronger effect = lower value 1.01 | locus YOR106W, strain vam3, stronger effect = lower value 0.98 | locus YOR136W, strain idh2, stronger effect = lower value 0.991 | locus YOR144C, strain elg1, stronger effect = lower value 0.992 | locus YOR184W, strain ser1, stronger effect = lower value 0.994 | locus YOR231W, strain MKK1, stronger effect = lower value 0.98 | locus YOR265W, strain rbl2, stronger effect = lower value 0.993 | locus YOR270C, strain vph1, stronger effect = lower value 0.86 | locus YOR290C, strain snf2, stronger effect = lower value 1.03 | locus YOR316C, strain cot1, stronger effect = lower value 0.981 | locus YPL051W, strain arl3, stronger effect = lower value 1.02 | locus YPL055C, strain LGE1, stronger effect = lower value 1.03 | locus YPL078C, strain atp4, stronger effect = lower value 0.985 | locus YPL106C, strain sse1, stronger effect = lower value 1.02 | locus YPL240C, strain hsp82, stronger effect = lower value 0.991 | locus YPL256C, strain CLN2, stronger effect = lower value 0.955 | locus YPR119W, strain clb2, stronger effect = lower value 0.982 | locus YPR141C, strain kar3, stronger effect = lower value 0.98 | locus YPR163C, strain tif3, stronger effect = lower value 0.981 | locus YPR167C, strain met16, stronger effect = lower value 0.983 | strain wtn01, stronger effect = lower value 1
